Out of some 100,000 compounds screened, about 770 (0.77%) were called active. No stated cut-off is given here; in the data, active means inhibition above about 50%; inactive means the rest. Only a selection was taken, and actives are over-represented in it overall.
Biological target: Gag-Pol polyprotein (Human immunodeficiency virus type 1 group M subtype B (isolate HXB2)) (UniProt P04585)
Assay: RNase H inhibition, HIV 1 Gag Pol polyprotein, FRET biochemical assay, screening (AID 372)
Conditions: HIV-1 RT RNase H, FRET RNA/DNA substrate fluorescence; at 10 µM; hits give high values

Row | Compound | inhibition
1 | CC(=O)C1=C(C)NC(SCC(=O)c2ccc(C)cc2)=C(C#N)C1c1ccc(Br)cc1 (stereo not drawn) | 18% (inactive)
2 | O=[N+]([O-])c1cc(Cl)c(-c2ccco2)c(Cl)c1 | 57% (active)
3 | O=C1c2ccccc2C(=O)N1CCc1nc2ccccc2c(=O)n1-c1ccc(Br)cn1 | 40% (inactive)
4 | O=C1NC(=S)S/C1=C/c1cccc(OCc2ccccc2Cl)c1 | 42% (inactive)
5 | Cc1ccc(N=C2NC(=O)/C(=C/c3ccc(-c4cc([N+](=O)[O-])ccc4Cl)o3)S2)cc1Cl | 25% (inactive)
6 | Cc1ccc(S(=O)(=O)/N=C2\C=CC(=O)C(Br)=C2)cc1 | 20% (inactive)
7 | COC(=O)c1c(N)sc2c1CCc1ccccc1-2 | 9% (inactive)
8 | CC(=O)Nc1ccc(N2C(=O)/C(=C/c3ccc([N+](=O)[O-])cc3)C=C2c2ccccc2)cc1 | 0% (inactive)
9 | COc1ccc(/C=N/Nc2nc(Nc3ccc(F)cc3)nc(N3CCCCC3)n2)cc1 | 6% (inactive)
10 | O=C(Cn1cc(/C=C2/C(=O)NC(=O)N(c3cccc(F)c3)C2=O)c2ccccc21)Nc1ccccc1 | 46% (inactive)
11 | Cc1ccc(N2NC(=O)/C(=C/c3cc(I)cc(I)c3O)C2=O)cc1 | 0% (inactive)
12 | COC(=O)C1=C(C)N=c2s/c(=C\c3ccccc3F)c(=O)n2C1c1ccc(OC)cc1 (stereo not drawn) | 11% (inactive)
13 | O=C1c2cccc3c(Cl)ccc(c23)C(=O)N1O | 15% (inactive)
14 | Cc1ccc(C(=O)N/N=C/C=C/c2ccc([N+](=O)[O-])cc2)cn1 | 1% (inactive)
15 | O=C(N/N=C/c1ccc(F)cc1)c1ccc(Cl)c(Cl)c1 | 4% (inactive)
16 | COc1ccc(OC)c(C2NC(=S)NC(C)=C2C(=O)OCCOc2ccccc2)c1 (stereo not drawn) | 50% (active)
17 | Cc1cc2c(cc1C)CN(c1cccc(C(=O)N/N=C/c3ccc(O)c(O)c3)c1)C2 | 62% (active)
18 | COc1ccc(OC)c(N(CC(=O)Nc2ccccc2F)S(C)(=O)=O)c1 | 8% (inactive)
19 | O=C(NC(=S)Nc1ccc(F)c([N+](=O)[O-])c1)c1cccc(Cl)c1 | 22% (inactive)
20 | Cc1ccccc1S(=O)(=O)N=C1C=CC(=O)C(Cl)=C1 | 11% (inactive)
21 | COc1cc2ccccc2cc1C(=O)Nc1sc2c(c1C(N)=O)CCCC2 | 59% (active)

Row | Compound | inhibition
22 | COc1cccc(N2C(=O)/C(=C/c3ccc(O)c(OC)c3)SC2=S)c1 | 22% (inactive)
23 | COc1ccc2oc(=O)c(-c3nnc(Nc4ccccc4C)s3)cc2c1 | 10% (inactive)
24 | CC(=C\c1ccccc1)/C=C1/SC(=Nc2ccc(F)cc2)NC1=O | 13% (inactive)
25 | CCOc1ccc(-c2nc3cc(NC(=S)NC(=O)c4ccccc4C)ccc3o2)cc1 | 61% (active)
26 | CCOc1ccccc1N(CC(=O)Nc1cccc(Br)c1)S(C)(=O)=O | 16% (inactive)
27 | C=CCOCCN(CCOCC=C)C1=NS(=O)(=O)c2cc([N+](=O)[O-])ccc21 | 8% (inactive)
28 | Cc1cc2nc(-c3ccc(C)c(NC(=O)c4cccc([N+](=O)[O-])c4)c3)oc2cc1C | 15% (inactive)
29 | COc1cccc(C(=O)NC(=S)Nc2ccc(-c3nc4cc(C)ccc4o3)c(O)c2)c1 | 53% (active)
30 | O=C(Nc1cccc(Cl)c1)OCCOc1ccccc1 | 48% (inactive)
31 | CCOC(=O)C1=C(C)N=c2s/c(=C\c3ccc(-c4cc(C)c(C)c([N+](=O)[O-])c4)o3)c(=O)n2C1c1ccc(OC)c(OC)c1 (stereo not drawn) | 51% (active)
32 | COc1ccc(C2CC(c3ccc(Cl)cc3)=NN2c2nc(-c3cccc(N4C(=O)c5ccccc5C4=O)c3)cs2)cc1OC (stereo not drawn) | 53% (active)
33 | O=C1NC(=Nc2ccc(F)cc2)S/C1=C/c1cccc(Br)c1 | 40% (inactive)
34 | CCc1ccc(C2Nc3ccc4ccccc4c3C3=C2C(=O)CC(C)(C)C3)cc1 (stereo not drawn) | 19% (inactive)
35 | Cc1ccc2nc(-c3ccc(C)c(NC(=O)c4ccc5ccccc5c4)c3)oc2c1 | 19% (inactive)
36 | CC(C)(C)C1=CC(Cl)=C(C(C)(C)C)C(=O)C1=O | 5% (inactive)
37 | CCCC(=O)N1c2c(C)cccc2C(Nc2ccccc2C)CC1C (stereo not drawn) | 12% (inactive)
38 | CCc1ccc(C=NC23CN4CN(CN(C4)C2)C3)s1 | 5% (inactive)
39 | COc1cc(OC)cc(C(=O)Nc2ccc(N3CCN(C(=O)c4ccccc4)CC3)cc2)c1 | 31% (inactive)
40 | COc1ccc(Br)cc1CNC12CC3CC(CC(C3)C1)C2 | 6% (inactive)
41 | O=C(O)c1cccc([N+](=O)[O-])c1C(=O)Nc1cccc(Cl)c1 | 7% (inactive)
42 | COc1ccc(OCC(=O)N/N=C\c2cc(O)c(O)c(Br)c2)c(Br)c1 | 64% (active)

Row | Compound | inhibition
43 | CCOc1ccc(C(=O)Nc2cccc(-c3nc4cc(C)c(C)cc4o3)c2)cc1[N+](=O)[O-] | 11% (inactive)
44 | Cc1ccc(-n2nc3cc(C)c(NC(=O)c4ccccc4Br)cc3n2)cc1 | 4% (inactive)
45 | CC1(C)NC(=O)N(CC(O)COc2cccc(OCC(O)CN3C(=O)NC(C)(C)C3=O)c2)C1=O (stereo not drawn) | 11% (inactive)
46 | CC(=O)C1=C(c2ccccc2)S/C(=C2/C(=S)C(C)(C)N(C(C)=O)c3ccc(C)cc32)S1 | 50% (active)
47 | Cc1ccc2cccc(OS(=O)(=O)c3ccccc3C)c2n1 | 58% (active)
48 | O=C(Nc1ccc2oc(-c3cccc(Cl)c3)nc2c1)c1sc2ccccc2c1Cl | 20% (inactive)
49 | COc1ccccc1CC(=O)Nc1nccs1 | 14% (inactive)
50 | COc1ccc(/C=C2\SC(=O)N(c3c(C)n(C)n(-c4ccccc4)c3=O)C2=O)cc1 | 0% (inactive)
51 | O=C(COc1ccc(Cl)cc1Cl)Nc1ccc(NC(=O)COc2ccc(Cl)cc2Cl)cc1 | 52% (active)
52 | C#CCOc1ccc(C=C2C(=O)NC(=S)NC2=O)cc1Br | 19% (inactive)
53 | CC(C)(C)c1ccc(C(C)(C)C)c(Oc2ccccc2)c1O | 8% (inactive)
54 | Cc1ccc(/C=C2\SC(=S)N(CCC(=O)Nc3cc(Cl)cc(Cl)c3)C2=O)cc1 | 14% (inactive)
55 | Cc1cccc(-c2nc3cc(NC(=O)c4sc5ccccc5c4Cl)ccc3o2)c1 | 37% (inactive)
56 | COc1ccc(C(=O)N2CCN(S(=O)(=O)c3ccccc3)CC2)cc1 | 21% (inactive)
57 | O=C(Cc1ccccc1)Nc1ccc(C(=O)Nc2ccc(Cl)cc2Cl)cc1 | 59% (active)
58 | COc1ccc(N2CCSC2c2ccco2)cc1 (stereo not drawn) | 0% (inactive)
59 | CCCC1=C(C(=O)OCC)C(c2cccs2)C(C#N)=C(N)O1 (stereo not drawn) | 56% (active)
60 | CCc1nnc(NC(=O)c2cnccn2)s1 | 9% (inactive)
61 | Nc1cc(=O)[nH]c(SCC(=O)c2ccc(O)c(O)c2)n1 | 8% (inactive)
62 | Cc1cccc(NC(=O)c2cc(I)ccc2Cl)n1 | 0% (inactive)
63 | O=C(CCc1ccccc1)Nc1sc2c(c1C(=O)O)CCCC2 | 4% (inactive)

— PubChem BioAssay AID372 (MTDP, 2006)
